Among all 16,000 compounds or so, about 2,600 (16%) were called active. Roughly 20% stayed inconclusive and do not appear here. Not all results are given here. Values without a mark were called inactive. The call rests on the fitted dose curve; in most records, active means well fitted curve in the direction sought with a large enough effect; inconclusive means small, poorly fitted or top-dose-only effect, or effect the other way; inactive means no such curve, though single readings can be large or run the other way.
On the % scale 0 is the no-effect control and ±100 the full control effect.

Cytochrome P450 2D6 (Homo sapiens), sequence (P10635 whole entry, looked up): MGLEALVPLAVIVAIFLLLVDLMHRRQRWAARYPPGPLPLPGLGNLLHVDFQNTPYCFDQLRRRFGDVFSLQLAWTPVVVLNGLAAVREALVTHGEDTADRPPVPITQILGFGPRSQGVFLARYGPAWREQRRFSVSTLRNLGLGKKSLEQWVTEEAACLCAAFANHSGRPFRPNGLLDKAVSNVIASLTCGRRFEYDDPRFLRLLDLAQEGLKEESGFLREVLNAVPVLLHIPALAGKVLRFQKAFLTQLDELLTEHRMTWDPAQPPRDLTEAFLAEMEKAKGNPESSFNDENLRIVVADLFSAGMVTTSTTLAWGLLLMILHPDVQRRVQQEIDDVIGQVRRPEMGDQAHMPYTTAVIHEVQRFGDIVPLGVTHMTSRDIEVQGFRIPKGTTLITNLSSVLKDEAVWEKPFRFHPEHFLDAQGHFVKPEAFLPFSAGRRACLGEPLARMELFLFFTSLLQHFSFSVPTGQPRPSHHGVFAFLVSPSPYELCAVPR

The experiment has as its target Cytochrome P450 2D6 (Homo sapiens) (UniProt P10635). Description: Cytochrome panel assay with activity outcomes. To be noted: recombinant CYP, pro-luciferin dealkylation, luminescence, p450-cyp2d6; series mostly up to 57.1 µM; activity, negative = inhibition: at the top concentration.
For the compound `CN1CCCN(C)C1c1cc([N+](=O)[O-])ccc1O`, the activity, negative = inhibition was -9.66% [at 11.4 µM].

`O=S(=O)(O)[C@@H](c1ccccc1)[C@@H](O)c1ccccc1`: the activity, negative = inhibition was 4.68% [at 11.4 µM]. As for `Cc1cccc(NC(=O)C2(c3ccccc3)CC2(Cl)Cl)c1` (stereo unspecified), the AC50 was 17.8 µM (active). Consider `CC(C)NC(=O)N1CCC2(CC1)CCN(C(=O)c1cccc(F)c1)CC2`, for which the “activity, negative = inhibition” value was 4.28%. As for `C[C@H]1C2=C3C(CC[C@H]4C(OCc5ccc(F)cc5C(F)(F)F)OC[C@](C)([C@@H]34)N(C(=O)OC(C)(C)C)C2)C(CO)C1CO` (stereo partly specified), the “activity, negative = inhibition” value is -7.43%. On the same count and under the same terms, the figure for `CS(=O)(=O)N1CCC2(CCN(Cc3nccs3)CC2)CC1` is 7.26%. `Cc1cc([N+](=O)[O-])ccc1NCc1ccccc1`: the AC50 is 15.8 µM (active). `C[C@@]12CCC(=O)C=C1CC[C@H]1[C@@H]2[C@@H](O)C[C@]2(C)[C@@H]1CC[C@@]2(O)C(=O)COC(=O)C1CCCC1`: the “activity, negative = inhibition” value was 8.32% [at 11.4 µM]. On to `O=C(CCc1nc(-c2ccccc2)c(-c2ccccc2)o1)OCc1ccc(Cl)cc1`, for which the “activity, negative = inhibition” value was -26.9%. The same measure, in the same setting: the figure for `Cn1c(=NC(=O)CCl)sc2ccccc21` is -4.21%; for `N[C@H](Cn1ccc(=O)n(Cc2ccccc2C(=O)O)c1=O)C(=O)O` it is 1.32%.

In the case of `NC1(C(=O)O)CC(C(=O)O)C1` (stereo unspecified), the “activity, negative = inhibition” value is 8.58%. With `C=CCn1c(Cc2c[nH]c3ccccc23)nnc1SCC(=O)NCc1ccccc1`, the AC50 was 15.8 µM (active). Consider `CCCCN(C(=O)NC(=O)Nc1ccccc1OCC)S(C)(=O)=O`, for which the “activity, negative = inhibition” value was -22.9%. As to `COCC(=O)N1CCC2(CCN(Cc3ccccc3OC)CC2)CC1`, the AC50 is 15.8 µM (active). Consider `Cc1cc(=O)[nH]c(SCC(=O)Nc2nc3c(s2)CCCC3)n1`, for which the “activity, negative = inhibition” value was -1.04%. As to `NC1=NC2(CCCCC2)N=C(Nc2ccc(F)cc2F)N1`, the AC50 was 12.6 µM (active). Regarding `CC(C)(C)c1nc(SCC(=O)Nc2ccc3c(c2)OCCO3)c2ccccc2n1`, the “activity, negative = inhibition” value is -16.2%.

On to `Cc1cc(-c2cccs2)nc(-n2cccc2)n1`, for which the AC50 is 14.1 µM (active).

Consider `COc1ccc(OC)c(NC(=O)Cn2cccc2)c1`, for which the “activity, negative = inhibition” value is -4.42%. Regarding `Cc1noc(C)c1C(=O)N1CCC[C@@]2(CCN(C(=O)NC(C)C)C2)C1`, the “activity, negative = inhibition” value is 3.36%. For `C=CCNC(=S)N/N=C/c1ccc(-c2cc(Cl)ccc2Cl)o1`, the “activity, negative = inhibition” value is 8.52%.

`O=C(/C=C\NCC(=O)c1ccccc1)c1ccccc1`: the “activity, negative = inhibition” value is -15.4%.

Take `O=C(CCl)Nc1ccc(Oc2cnc3ccccc3n2)cc1`: the “activity, negative = inhibition” value was -6.66%. Regarding `O=S1(=O)OC(c2ccc(O)cc2)(c2ccc(O)cc2)c2ccccc21`, the activity, negative = inhibition was 12.2% [at 11.4 µM].

For `Cc1ccc2c(c1)N(CC(=O)NCc1cccs1)C(=O)C(C)O2` (stereo unspecified), the AC50 is 12.6 µM (active). Consider `O=C(c1cccc(F)c1)N1CCC2(CC1)CCN(C(c1ccccc1)c1ccccc1)CC2`, for which the AC50 is 3.16 µM (active). For `C=CC[C@@H]1C=C[C@@H](O/N=C\[C@@H](OC)[C@H](C)/C=C\CC(=O)OC)[C@@H](CO)O1`, the activity, negative = inhibition was 4.18% [at 11.4 µM]. With `CN(C1CCCCC1)S(=O)(=O)c1ccc(NC(=S)NC(=O)c2cccs2)cc1`, the “activity, negative = inhibition” value is -11.5%. Regarding `Cn1c(=O)c2c(nc(N3CCN(c4ccccn4)CC3)n2Cc2ccccc2Cl)n(C)c1=O`, the “activity, negative = inhibition” value is 2.07%. On to `CN(C)c1ccc(-c2nc(N3CCNCC3)c3ccccc3n2)cc1`, for which the AC50 was 12.6 µM (active). For `CCCS(=O)(=O)N1CCCC(C(=O)NCc2cccnc2)C1` (stereo unspecified), the “activity, negative = inhibition” value was -1.8%. For the compound `Cc1ccc(S(=O)(=O)NCC2CCC(C(=O)O)CC2)cc1` (stereo unspecified), the “activity, negative = inhibition” value is 17.3%.

With `CCN(CC)CCN1c2ccccc2Sc2ccc3ccccc3c21`, the AC50 was 0.631 µM (active).

With `COc1ccc2nc(NCN3C(=O)c4ccccc4C3=O)sc2c1`, the activity, negative = inhibition was -19.6% [at 11.4 µM]. Consider `Cc1ccc(COc2ccc(Br)cc2/C=N/O)cc1`, for which the AC50 is 17.8 µM (active). For the compound `O=c1oc2c(Cl)cc(Cl)cc2cc1-c1nnc(Nc2ccccc2F)s1`, the “activity, negative = inhibition” value is 5.36%. Consider `O=c1c(-c2ccccc2)nc2cncnc2n1-c1ccccc1`, for which the “activity, negative = inhibition” value is -2.82%.

As to `N=c1ccn2c(n1)O[C@H]1[C@@H](OP(=O)(O)O)[C@H](CO)O[C@H]12`, the “activity, negative = inhibition” value is 10.3% [at 11.4 µM]. Take `Clc1ccccc1-c1cc(NCc2cccnc2)ncn1`: the “activity, negative = inhibition” value is -2.97%. On to `CC(=O)OC[C@@H]1O[C@@H](O/N=C2/C[C@@H](O)[C@@H](O)[C@@H]3[C@@H]4C(=O)N([C@@H](C)c5ccccc5)C(=O)[C@H]4CC[C@@H]23)[C@H](OC(C)=O)[C@H](OC(C)=O)[C@@H]1OC(C)=O`, for which the “activity, negative = inhibition” value was -0.595% [at 11.4 µM]. In the case of `N[C@@](CCc1ccccc1)(C(=O)O)c1ccccc1`, the activity, negative = inhibition is 0.379% [at 11.4 µM]. Turning to `CCOc1ccc(CC(=O)Nc2sc(Cc3ccccc3)c(C)c2C(N)=O)cc1OCC`, the “activity, negative = inhibition” value was -3.45%. Take `O=C(Nc1cccc(C(F)(F)F)c1)N(Cc1ccc(Cl)cc1)CC(O)C(F)(F)F` (stereo unspecified): the half-maximal activity concentration (AC50) is 15.8 µM (active). Take `Cc1ccccc1-n1ncc2c(SCC(=O)N3c4ccccc4CC3C)ncnc21` (stereo unspecified): the “activity, negative = inhibition” value was -4.18%. In the case of `C#CCSc1nc(Cc2ccc(Cl)cc2)nc2ccccc12`, the “activity, negative = inhibition” value was -18.9%. `Cn1cccc1C(=O)N1CCC2(CCN(Cc3ccncc3)CC2)CC1`: the “activity, negative = inhibition” value was -13.4%.

On to `c1ccc(-c2csc3ncn4cnnc4c23)cc1`, for which the “activity, negative = inhibition” value is 16.6%. `CC1(C)CC(=O)C/C(=N/NC(=O)CCCOc2ccc(Cl)cc2Cl)C1`: the “activity, negative = inhibition” value is -22.8%. `CCCCOC(=O)Nc1nc2ccccc2s1`: the “activity, negative = inhibition” value was -9.05%. With `Cc1nc2cnc(N(C)C)nc2n(CCC#N)c1=O`, the “activity, negative = inhibition” value is 1%.

For orientation: AC50 means the midpoint of the concentration-response curve, whichever way the signal moves.

Source of the values: PubChem BioAssay AID1851 (National Center for Advancing Translational Sciences (NCATS), 2009).
